In this assay the test system is VDR:RXRa (NR concentration 270 nM, RXRa partner concentration 90 nM). The assay is described as follows: PBM binding z-score (relative to random genomic background probes); higher = stronger binding; sequences stand for … in GC…GCGATTGACAGCGTAGAATGAAGG
As for the experimental part:
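Protein-binding microarray (Agilent 4x180K custom design, double-stranded 60-nt probes: 5' GC cap, 34-nt variable region, 24-nt constant primer region; full probe sequence given). Purified or IVT nuclear receptor:RXRα heterodimers (3:1 NR:RXRα, mostly 270:90 nM) or homodimers were incubated for 1 h in PBS with 2% milk and no ligand, then detected with Alexa488 antibodies. Fluorescence from o1-orientation probes (~5 replicates averaged) was converted to z-scores against 500 random hg19 background probes. Variable regions are seed direct-repeat (DR0–DR5) sites, all their single-nucleotide variants and half-site ablations.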
In the case of AATACACGGTCACTAGGCCAGAGTAGGTACGAAT, the PBM binding z-score is 0.248.

In the case of TCTAGCAGGCCAGAGGGTCACACAAGAGGTACGG, the PBM binding z-score was found to be 2.26.

Turning to AGAACGAGGGCAAGGAGTTGATAGCACGGGTGGC, the PBM binding z-score turned out to be 3.32.

On to TCGAGTAGGTTAGAGGCATTCAGAATGGCGTCGA, for which the PBM binding z-score is -0.327.

Turning to CGAATTAGGTCAGAACAGGACAGTGAAGGATGAT, the PBM binding z-score was 0.932.

For CGTCCAAGGTCAGAGAGCTCAGTGAATGCCGAGT, the PBM binding z-score was 2.76.

TAGCCTAGGTCATGCAGGGGCCAGTATAGAAAGC had a PBM binding z-score of 2.7.

With CGGACTGGGGCAGAAAGGTTACCATACCATCCGG, the PBM binding z-score came out at 1.33.

In turn, ACTATTAGTTGAGACGAGGGCAACAGATAGGTTG registered a PBM binding z-score of 0.625.

Take CCTGCTACGTCATGGTCAGCTAATCTACAGTATG: the PBM binding z-score is -0.408.

The sequence CGTCAAAGTTCAACTAAGGTAACGTAGAGCACGC gave a PBM binding z-score of 4.59.

Regarding GATACAGGGTCAAGGCCATAGTACGCGTATTGAT, the PBM binding z-score amounted to 4.21.

The sequence CCGAGTTGGTTATGGGGCATTCAGGCAACGGTGA gave a PBM binding z-score of 0.221.

GGACCAAGGTGAATAGGTCGTTGATGAGTAGGCG showed a PBM binding z-score of 0.886.

CCTACTGGGCCAAGGTCGTTGATCAGTCAAAGCA: the PBM binding z-score was found to be 0.505.

For CCTTACGGGTCACGAGGTTATAGAACGACGAGCG, the PBM binding z-score was found to be 5.31.

Regarding CCTGCTAGGTTAATGGTCAGCTAAAGCAGCTCGC, the PBM binding z-score is -0.293.

On to TCGTGTAGATCAATAGAGGTTAAGAAAGTGCGCT, for which the PBM binding z-score stood at 1.83.

Turning to CGTCAAAGTTCAACTAAAGTAACGTAAAGCACGC, the PBM binding z-score is 4.08.

Consider TCAGATAGGTAATACAGGTGAAAGTCGGCATCTA, for which the PBM binding z-score worked out at 0.887.

The sequence CCTACTGGGGCATTCAGAGGTCATTGATCATATG had a PBM binding z-score of 4.47.

ACTCAAAGTTCACTAGGTAACGTAAGATTCAGCT came in with a PBM binding z-score of 4.17.

TCTTGTAGATCCAGCAGGTTAAGAAAGCCTGAGT: the PBM binding z-score is 0.306.

The sequence TCATATAGGTAAAGGCGAAAGTCGAACGATATGA registered a PBM binding z-score of 0.324.

In turn, TCATATTGGTAAAAGGTGAAAGTCGGTGTGGTAA gave a PBM binding z-score of 1.64.

CGACCTAGGTCAGAACAGGACAGTGAAGGATGAT: the PBM binding z-score amounted to 1.05.

CAAACTAGGTCACGGGAAGGTCAAAGTCCGCATG: the PBM binding z-score came out at 6.27.

TGAATGAGCTTATAAGATCAGGGAACGTTGCAAA: the PBM binding z-score is -0.361.

TGTCAAAGTTCAAAGGTAACGTAGGTATCCACAC returned a PBM binding z-score of 5.15.

As for AGAATGAGGTTACCCAAGATCAGGGAAACGCTTG, the PBM binding z-score worked out at 1.55.

Sequence TCGAGTCGGTTAGGGGCATTCAGAATGGCGTCGA returned a PBM binding z-score of 0.541.

GCTCCTAGGTCAGGTTGGTCAGCTAACGGGTACG: the PBM binding z-score amounted to 0.913.

GTACCAAGGTGAATAGGTCTTTGATGAGTAGGCG returned a PBM binding z-score of 0.495.

CGTCCAAGGTCAAGGTCAGCGAAAGAGACTCGAA displayed a PBM binding z-score of 4.97.

In turn, CAATCTAGGTCAAGGTCAAAGTCGGTTTGTGCCA registered a PBM binding z-score of 4.97.

Sequence CAAACTAGGTCAAGAGCTCAAAGTCCGCTTCCCG showed a PBM binding z-score of 1.29.

With TCTTGTAGATCAAAGGTTGAGAAAGCCGAAGCCT, the PBM binding z-score was found to be 0.408.

Turning to GCTTACGGGTCAAAGGTTATAGGATGAATAGAAT, the PBM binding z-score amounted to 5.56.

In turn, TAGAGTAGGTTAGTCGGGGCATTCAGCCAACATA showed a PBM binding z-score of 2.52.

Sequence TCTAGTTGGTCAAAGGTCACAGACTCGAAATGCG displayed a PBM binding z-score of 5.45.

The values above are taken from the supplement of paper PMC6555819.
